The text below walks through data of PubChem BioAssay (Tox21).

Where “and” joins values, the source holds several entries; their conditions need not be identical. Identical values can stand only once. Records with an inconclusive call do not appear. Entries that show only a call come without a potency. Calls of active or inactive are those of the source. Calls come from the whole dose curve; as a rule, active = well fitted cell-killing curve with a large enough effect in the repeat runs; inconclusive = weak or mixed curves, or effect the other way; inactive = flat fitted curve, though single readings scatter.
Potency is the fitted concentration of half-maximal effect.

The first experiment can be described thus: cAMP Responsive Elements (CRE) small molecule antagonists, cell-based qHTS assay: qHTS cell viability counter screen (AID 2060913). Note: nearly all actives have a fitted effect of over 40% in size. Conditions: CRE-bla HEK293T viability, CellTiter-Glo luminescence, 5 h; series mostly up to 92.4 µM. The method, boiled down: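 Cytotoxicity counter screen multiplexed with the CRE-bla antagonist read: HEK293T cells in DMEM with dialyzed FBS and 25 mM HEPES were treated 3 hrs under 0.25 uM final NKH477, then viability measured by CellTiter-Glo luminescence.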
As for `C=CC(=O)OCC`, the Potency result was “inactive”.

As for `Brc1cccc(-c2ccccc2)c1`, the Potency result was “inactive”.

On to `CCc1ccc(C2CCNCC2)cc1`, for which the Potency entry was “inactive”.

For `C1CC2OC2CC1C1CO1` (stereo not given), the Potency result was “inactive”.

`O=P(O)(O)c1ccccc1`: the Potency result was “inactive”.

Take `Nc1ncc([N+](=O)[O-])s1`: the Potency result was “inactive”.

For the compound `C=CCOC(C)=O`, the Potency result was “inactive”.

On to `CNC(=O)NC(O)C(Cl)(Cl)Cl` (stereo not given), for which the Potency result was “inactive”.

For the compound `CCCCC(CC)COC(=O)c1ccc(C(=O)OCC(CC)CCCC)c(C(=O)OCC(CC)CCCC)c1` (stereo not given), the Potency result is “inactive”.

As to `CCC(Cl)[N+](=O)[O-]` (stereo not given), the Potency result is “inactive”.

`N#Cc1cc([N+](=O)[O-])ccc1N`: the Potency result is “inactive”.

As for `CCOP(=O)(O)C(N)=O`, the Potency entry is “inactive”.

In the case of `ClCC(Br)CBr` (stereo not given), the Potency result is “inactive”.

For the compound `S=C=NCc1ccccc1`, the Potency entry is “inactive”.

As to `CCCC1CCCCN1` (stereo not given), the Potency result was “inactive”.

Regarding `CN(CCO)CCO`, the Potency result is “inactive”.

Consider `CN(C)CCc1ccc(O)cc1`, for which the Potency entry is “inactive”.

Consider `CCCN1CCC[C@@H]2Cc3nc(N)ncc3C[C@H]21`, for which the Potency entry is “inactive”.

For the compound `COC(=O)NS(=O)(=O)c1ccc(N)cc1`, the Potency result was “inactive”.

For the compound `CCC(C)(C)c1ccc(O)cc1`, the Potency result is “inactive”.

Regarding `CCCC[n+]1ccccc1`, the Potency result is “inactive”.

Consider `CCOP(=S)(OCC)SCCSCC`, for which the Potency result is “inactive”.

For `[Cl-].[Cl-].[Sn+2]`, the Potency entry is “inactive”.

As for `CCC[CH2][Sn]([Cl])([Cl])[CH2]CCC`, the Potency was 17.4 µM (active) and 18 µM (active).

Take `CCc1cccc(CC)c1N(COC)C(=O)CCl`: the Potency result is “inactive”.

Consider `O=C1NCN(c2ccccc2)C12CCN(CC1COc3ccccc3O1)CC2` (stereo not given), for which the Potency result was “inactive”.

As to `O=S(=O)(O)O`, the Potency result was “inactive”.

On to `c1ccc(-c2ccccc2)cc1`, for which the Potency result was “inactive”.

For the compound `[O]=[Cr][O][Cr]=[O]`, the Potency entry was “inactive”.

As to `Oc1ccc(Cl)c(Cl)c1`, the Potency entry was “inactive”.

`O=C(CBr)c1ccccc1`: the Potency entry is “inactive”.

As for `C[C@@H]1C[C@@H]([C@H](O)CC2CC(=O)NC(=O)C2)C(=O)[C@@H](C)C1`, the Potency entry was “inactive”.

For the compound `CC(C)(COCC1CO1)COCC1CO1` (stereo not given), the Potency entry is “inactive”.

`O=P1(N(CCCl)CCCl)NCCCO1` (stereo not given): the Potency entry is “inactive”.

Consider `COc1ccc(C(=O)c2c(C)n(CCN3CCOCC3)c3ccccc23)cc1`, for which the Potency result is “inactive”.

With `Cc1ccc(C(=O)Cl)cc1`, the Potency result was “inactive”.

Consider `N#CCC#N`, for which the Potency result was “inactive”.

Regarding `COC(=O)NC(=S)Nc1ccccc1NC(=S)NC(=O)OC`, the Potency result is “inactive”.

Consider `CCOc1cc(C=O)ccc1O`, for which the Potency entry is “inactive”.

With `Clc1ccc(C(Cl)(Cl)Cl)c(Cl)c1`, the Potency result was “inactive”.

The nature of the next experiment: cAMP Responsive Elements (CRE) small molecule agonists, cell-based qHTS assay: qHTS cell viability counter screen (AID 2060914).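 Note: viability read after 3 h of compound exposure; nearly all actives have a fitted effect of over 50% in size.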 Conditions: CRE-bla HEK293T viability, CellTiter-Glo luminescence, 5 h; series mostly up to 92.4 µM. The gist of the method:
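CRE-bla HEK293T cells in 10% dialyzed FBS medium were exposed to compounds for 3 h at 37C after 18 h plating. CellTiter-Glo was then added in the same wells, and luminescence was read after 30 min at room temperature.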
For the compound `C=CC(=O)OCC`, the Potency result is “inactive”.

`Brc1cccc(-c2ccccc2)c1`: the Potency result is “inactive”.

As for `CCc1ccc(C2CCNCC2)cc1`, the Potency result is “inactive”.

`C1CC2OC2CC1C1CO1` (stereo not given): the Potency entry is “inactive”.

Turning to `O=P(O)(O)c1ccccc1`, the Potency entry is “inactive”.

For the compound `Nc1ncc([N+](=O)[O-])s1`, the Potency result is “inactive”.

With `C=CCOC(C)=O`, the Potency result is “inactive”.

For `CNC(=O)NC(O)C(Cl)(Cl)Cl` (stereo not given), the Potency entry is “inactive”.

`CCCCC(CC)COC(=O)c1ccc(C(=O)OCC(CC)CCCC)c(C(=O)OCC(CC)CCCC)c1` (stereo not given): the Potency entry was “inactive”.

As for `CCC(Cl)[N+](=O)[O-]` (stereo not given), the Potency entry was “inactive”.

Turning to `N#Cc1cc([N+](=O)[O-])ccc1N`, the Potency entry is “inactive”.

On to `CCOP(=O)(O)C(N)=O`, for which the Potency entry was “inactive”.

In the case of `ClCC(Br)CBr` (stereo not given), the Potency entry was “inactive”.

With `S=C=NCc1ccccc1`, the Potency result is “inactive”.

Consider `CCCC1CCCCN1` (stereo not given), for which the Potency entry was “inactive”.

Take `CN(CCO)CCO`: the Potency result is “inactive”.

Consider `CN(C)CCc1ccc(O)cc1`, for which the Potency result is “inactive”.

Consider `CCCN1CCC[C@@H]2Cc3nc(N)ncc3C[C@H]21`, for which the Potency entry was “inactive”.

Consider `COC(=O)NS(=O)(=O)c1ccc(N)cc1`, for which the Potency entry is “inactive”.

With `CCC(C)(C)c1ccc(O)cc1`, the Potency entry was “inactive”.

As for `CCCC[n+]1ccccc1`, the Potency result is “inactive”.

For `CCOP(=S)(OCC)SCCSCC`, the Potency result was “inactive”.

Regarding `[Cl-].[Cl-].[Sn+2]`, the Potency result was “inactive”.

Regarding `CCC[CH2][Sn]([Cl])([Cl])[CH2]CCC`, the Potency is 31 µM (active) and 30.6 µM (active).

With `CCc1cccc(CC)c1N(COC)C(=O)CCl`, the Potency result was “inactive”.

Consider `O=C1NCN(c2ccccc2)C12CCN(CC1COc3ccccc3O1)CC2` (stereo not given), for which the Potency entry was “inactive”.

Take `O=S(=O)(O)O`: the Potency result was “inactive”.

As to `c1ccc(-c2ccccc2)cc1`, the Potency entry is “inactive”.

With `[O]=[Cr][O][Cr]=[O]`, the Potency entry is “inactive”.

As for `Oc1ccc(Cl)c(Cl)c1`, the Potency entry was “inactive”.

With `O=C(CBr)c1ccccc1`, the Potency result was “inactive”.

With `C[C@@H]1C[C@@H]([C@H](O)CC2CC(=O)NC(=O)C2)C(=O)[C@@H](C)C1`, the Potency entry was “inactive”.

In the case of `CC(C)(COCC1CO1)COCC1CO1` (stereo not given), the Potency result was “inactive”.

For the compound `O=P1(N(CCCl)CCCl)NCCCO1` (stereo not given), the Potency result is “inactive”.

Take `COc1ccc(C(=O)c2c(C)n(CCN3CCOCC3)c3ccccc23)cc1`: the Potency result was “inactive”.

As for `Cc1ccc(C(=O)Cl)cc1`, the Potency entry was “inactive”.

Regarding `N#CCC#N`, the Potency entry was “inactive”.

As to `COC(=O)NC(=S)Nc1ccccc1NC(=S)NC(=O)OC`, the Potency entry is “inactive”.

As to `CCOc1cc(C=O)ccc1O`, the Potency entry was “inactive”.

Consider `Clc1ccc(C(Cl)(Cl)Cl)c(Cl)c1`, for which the Potency result was “inactive”.
